Screening results: PubChem, National Center for Advancing Translational Sciences (NCATS)
Cruzain noTriton: inhibitors of Trypanosoma cruzi cruzain without detergent; P25779; purified cruzain, Z-FR-AMC fluorescence, no detergent; Potency, µM, for the others: max response, negative = inhibition, hits mostly inhibitors; 200,000 compounds, 2.3% hits;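 also: plate controls were enzyme without inhibitor for no effect and buffer without enzyme for full effect; nearly all actives have a fitted effect of over 40% in size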
Target sequence (P25779 123-467 limits assumed): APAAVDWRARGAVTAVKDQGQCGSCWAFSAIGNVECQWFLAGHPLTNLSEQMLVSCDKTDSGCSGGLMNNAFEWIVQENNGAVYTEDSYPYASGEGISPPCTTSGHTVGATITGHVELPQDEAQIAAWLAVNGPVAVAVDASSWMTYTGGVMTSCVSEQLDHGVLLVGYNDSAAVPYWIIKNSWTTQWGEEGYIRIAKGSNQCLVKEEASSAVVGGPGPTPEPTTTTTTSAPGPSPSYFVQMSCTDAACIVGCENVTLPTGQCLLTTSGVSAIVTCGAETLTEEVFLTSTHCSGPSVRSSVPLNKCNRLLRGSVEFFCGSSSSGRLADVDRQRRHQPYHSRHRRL
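Purified cruzain at 1.5 nM, pre-incubated 15 min with compound at room temperature in 100 mM sodium acetate pH 5.5, 5 mM DTT, 0.00005% Triton X-100. Reaction started with 2 uM Z-FR-AMC; AMC fluorescence increase over 60 s gives rate.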
Cruzain Triton: cruzain (T. cruzi) inhibition with detergent. P25779. purified cruzain, Z-FR-AMC fluorescence, 0.01% Triton. Potency, µM, without a hit: max response, negative = inhibition, usual class: inhibitors. 200,000 compounds, 0.43% hits. AID 1478;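 also: plate controls were neutral wells for no effect and buffer without enzyme for full effect; nearly all actives have a fitted effect of over 40% in size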
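Sodium acetate buffer (100 mM, pH 5.5) containing 5 mM DTT and 0.01% Triton X-100 hosted 1.5 nM cruzain and test compound for 15 min at room temperature. Cleavage of 2 uM Z-FR-AMC was then tracked by fluorescence.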
The depositor's hits bear a star; ? = inconclusive. A selection: hits, their analogues and other compounds. The true share with any hit is near 2.6%. Calls follow the shape of the dose curve; as a rule, active = well fitted curve in the direction sought with a large enough effect; inconclusive = small, poorly fitted or top-dose-only effect, or another doubt; inactive = no such curve, though single readings can be large; an effect the other way counts as inactive or inconclusive. Potency is read from the fitted curve at half-maximal effect.

SMILES	Cruzain noTriton	Cruzain Triton
COc1ccc(/C=N/NC(=O)CSCc2ccc([N+](=O)[O-])cc2)cc1OC	-7%	-3%
CCCCCCC(=O)N(O)C1CC(=O)N(c2ccc(Br)cc2)C1=O (stereo unspecified)	10µM*	2%
C=CCC(C)(O)/C=C/c1ccccc1 (stereo unspecified)	-7%	4%
Cc1ccc(C)c(NC(=O)CN2C(=O)CCc3ccccc32)c1	-11%	-11%
CC(Cl)CCl (stereo unspecified)	-7%	-2%
CS(=O)(=O)c1ccc2nc(NC(=O)Nc3ccc(Cl)c(Cl)c3)sc2c1	10µM*	-8%
FC(F)(F)c1cc(NC(=S)N2c3ccccc3-n3cccc3[C@H]2c2cccnc2)cc(C(F)(F)F)c1	-11%	-3%
Cc1ccc(NC(=O)CN2C(=O)c3cccnc3Sc3ccccc32)cc1C	21%	-7%
Cc1ccc(S(=O)(=O)Nc2ccc(-c3ccc(N4CCCCCC4)nn3)cc2)cc1C	18%	1%
CC(C)c1ccc(N2C(=O)CC(Sc3ncn[nH]3)C2=O)cc1 (stereo unspecified)	4µM*	4%
CCOC(=O)c1cc(-c2ccccc2)n(CC(=O)Nc2cccc(OC)c2)c1C	15%	-2%
COc1ccccc1NC(=O)C1=C(C)Nc2nc(SCc3ccccc3)nn2C1c1cccc(O)c1 (stereo unspecified)	-11%	-5%
O=C(/C=C1\SC(=O)N(CC(=O)Nc2ccc(F)cc2)C1=O)Nc1ccc(Cl)cc1	25µM*	-1%
O=C(Nc1ccccc1)N1CCCC2(CCN(C(=O)c3cnccn3)CC2)C1	1%	1%
COc1ccc(NC(=O)Nc2nnc(-c3ccccc3SCc3ccccc3)s2)cc1	10µM*	8%
COc1cccc(N=Nc2c(N)[nH]n3c(=O)cc(-c4ccccc4)nc23)c1	13µM*	0%
COC(=O)C1C(O)CC[C@H]2CN3CCc4c([nH]c5ccccc45)C3C[C@H]12 (stereo partly specified)	-19%	-1%
CCCCOC(=O)c1ccc(NC(=O)c2ccc3c(c2)CCN3S(=O)(=O)c2ccccc2)cc1	13µM*	0%
COc1ccc(C2C(C(C)=O)=C(C)N=c3s/c(=C/c4ccc5c(c4)OCO5)c(=O)n32)cc1 (stereo unspecified)	10µM*	-6%
Cc1cc(Cl)ccc1NC(=O)c1cccc(NC(=O)N2CCSc3ncccc32)c1	8%	-9%
CC1CCC(C(C)C)C(OC(=O)C2=C3c4ccccc4S(=O)(=O)N3CC2)C1 (stereo unspecified)	32µM*	?
COc1ccc(Br)cc1C1CC(=O)N2CN(Cc3ccccc3)CSC2=C1C#N (stereo unspecified)	32µM*	?
COc1ccc(-c2c(C)c3ccc(O)c(CN4CCCC4)c3oc2=O)cc1	3%	-6%
COc1ccc(CN2C(=O)C(NC(=O)c3ccc(C)cc3)(C(F)(F)F)N=C2c2ccccc2)cc1 (stereo unspecified)	8%	-6%
COC(=O)c1ccccc1NC(=O)c1cc(=O)c2ccc(C)c(C)c2o1	-3%	-2%
SMILES	Cruzain noTriton	Cruzain Triton
CC1=CC(C)(C)n2c(O)c(N=NC(N)=S)c3cccc1c32	-4%	-21%
CCN1CCN(C(c2cccc(OC)c2)c2c(O)cc(C)n(Cc3ccco3)c2=O)CC1 (stereo unspecified)	?	2%
O=S(=O)(Nc1ccc(C(F)(F)F)cc1)c1ccc2c(c1)OCCO2	7%	-13%
CCOc1ccc(C(=O)NC(=S)Nc2ccc(NC(=O)CC)cc2)cc1[N+](=O)[O-]	?	-6%
Cc1nc2c(c(SCC(=O)Nc3ccccc3C(F)(F)F)n1)CCC2	-7%	-2%
CCOc1ccc(S(=O)(=O)c2c(C(=O)c3ccc(CC)cc3)cnc3ccc(C)cc23)cc1	20µM*	-4%
COc1cc(/C=C(\C#N)c2nc3ccccc3[nH]2)cc(Br)c1OCc1ccc(F)cc1	25µM*	-4%
O=C(COC(=O)c1cc(-c2cccs2)nc2ccccc12)NCc1ccco1	3%	25µM*
CCOc1ccc(C(=O)N/N=C/c2ccccc2[N+](=O)[O-])cc1	-17%	-7%
COCCCN(C(C)=O)c1nc(-c2ccccc2)cs1	10%	-3%
CCOC(=O)c1cc(-c2ccccc2)n(-c2cccc(C(=O)Nc3cccc(F)c3)c2)c1C	10µM*	-1%
COC(=O)c1cc2oc(C)cc2n1Cc1ccccc1Cl	-8%	-7%
CN(C)c1ncc(C(=O)NCc2ccccc2Cl)cn1	-12%	-4%
CCOc1ccccc1-n1c(SCC(=O)Nc2ccc(CC)cc2)nc2n[nH]c(C)c2c1=N	6.3µM*	1%
CCCN1CCN(c2ncnc3sc(C(=O)Nc4cccc(Cl)c4C)c(C)c23)CC1	16µM*	2.2µM*
CCc1ccccc1NS(=O)(=O)c1ccc(NC(=O)N2CCCC2)cc1	0%	-2%
COc1ccc(C(CC(=O)O)NC(=O)C2CCCCC2)cc1 (stereo unspecified)	-6%	3%
O=C(COC(=O)c1cc(-c2ccc(Cl)s2)nc2ccccc12)NCc1ccco1	13%	20µM*
Cc1cc2sc(C)[n+](CCCOS(=O)(=O)O)c2cc1C	16%	0%
Cc1ccc(C)c(CN2C(=O)c3ccccc3S(=O)(=O)c3ccc(C(=O)OCC4CCCO4)cc32)c1 (stereo unspecified)	-25%	-1%
Cc1ccc(-c2cc3nc(-c4ccccc4)cc(N)n3n2)cc1	25µM*	7%
COc1ccc(/C=N/N(C(C)=O)c2nc(-c3ccc(C)cc3)cs2)cc1	-3%	-1%
N#Cc1ccc(CN2CC3(CCN(C(=O)c4cc(C(F)(F)F)cc(C(F)(F)F)c4)CC3)C2)cc1	-9%	4%
Cc1ccc(-c2csc(NC(=S)NC(=O)c3cccs3)n2)cc1	16µM*	-3%
Cc1cccc(C)c1NC(=O)COC(=O)c1ccc(N2CCCC2)c([N+](=O)[O-])c1	10µM*	-2%
SMILES	Cruzain noTriton	Cruzain Triton
O=C(CSc1nc2ccccc2o1)Nc1nc(-c2ccccc2)cs1	?	-4%
Cc1ccccc1NC(=S)NC(=O)c1cc(-c2ccccc2)nc2ccccc12	?	0%
N#Cc1c(NCCCO)nc(-c2ccco2)c2c1CCCC2	-7%	16µM*
CCOC(=O)C1=C(C)N=c2s/c(=C/c3ccco3)c(=O)n2C1c1cccc(OC)c1 (stereo unspecified)	25µM*	-29%
Cc1cc(=O)n(Cc2cccc(F)c2)c2c1c(C)nn2-c1cccc(F)c1	-2%	0%
COC(=O)c1ccccc1C[C@]1(C(=O)OC)C=C[C@H](C)[C@@H](c2ccccc2)N1C(=O)C(F)(F)F	0%	0%
CNCCCCCCCCSc1nc(C(C)C)ccc1C(=O)c1cccs1	21%	-3%
CCNc1nc(N)c(C(=O)c2ccc(Cl)s2)s1	-2%	-3%
COc1ccc(-c2csc(NC(=O)c3ccc(S(=O)(=O)N4CCc5ccccc5C4)cc3)n2)cc1	5µM*	0%
Cc1ccc(C2CC(=O)N3CN(Cc4ccco4)CSC3=C2C#N)cc1 (stereo unspecified)	-5%	-3%
O=C(COC(=O)c1c2c(nc3ccccc13)CCCC2)Nc1ccc2c(c1)OCO2	25µM*	-6%
CCOC(=O)c1c(NC(=O)C2c3ccccc3Oc3ccccc32)sc(C(N)=O)c1C	-24%	2%
CCCSc1nc2c(cnn2-c2ccc(C)c(C)c2)c(=O)[nH]1	-22%	0%
CCOc1cc(/C=N/NC(=O)c2cc(C)[nH]n2)ccc1OC(=O)c1ccc([N+](=O)[O-])cc1	-1%	4%
